Measured values from PubChem BioAssay (NCI).
The panel holds about 79,000 compounds, 15% with a hit somewhere; the sample as a whole holds those more often. Values without a mark were called inactive. Activity calls are given as the source filed them. No stated cut-off is given here; in the data, active means growth inhibition above about 70%; inactive means the rest.

Columns and labels:
[1] = NCI Yeast Anticancer Drug Screen. Data for the wt1 strain (AID 149);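 further: 0% = growth of vehicle-treated wt1 cultures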; settings: S. cerevisiae wt1 strain (SPY 50644) growth inhibition, hits give high values
How it was run: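 Yeast wt1 strain exposed to compounds; growth inhibition measured relative to vehicle-treated controls.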

[2] = NCI Yeast Anticancer Drug Screen. Data for the rad50EPP+ strain (AID 151);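 further: 0% = growth of vehicle-treated control cultures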; settings: S. cerevisiae rad50 mutant strain, hits give high values
How it was run: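 One strain with a rad50 alteration (rad50EPP+) was compound-treated, its growth then compared to that of vehicle controls.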

[3] = NCI Yeast Anticancer Drug Screen. Data for the mgt1 strain (AID 153); settings: S. cerevisiae mgt1 mutant growth inhibition, hits give high values
How it was run: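 After exposure of the mgt1 yeast mutant to compound, growth was measured and reported as inhibition compared with vehicle controls.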

[4] = NCI Yeast Anticancer Drug Screen. Data for the rad50 strain (AID 155);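 further: 0% = growth of vehicle-only cultures of the same strain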; settings: S. cerevisiae rad50 strain growth inhibition, hits give high values
How it was run: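 Yeast carrying a defined DNA repair defect were exposed to test compounds, and growth was compared with vehicle-treated controls to give percent inhibition.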

[5] = NCI Yeast Anticancer Drug Screen. Data for the rad14 strain (AID 159);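 further: 0% = growth of vehicle-treated control cultures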; settings: S. cerevisiae rad14 strain growth inhibition, hits give high values
How it was run: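 Yeast cells carrying a defined DNA-repair defect were exposed to compounds, and growth inhibition was calculated relative to vehicle-treated control cultures.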

[6] = NCI Yeast Anticancer Drug Screen. Data for the sgs1 mgt1 strain (AID 161);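 further: 0% = growth of cultures given vehicle only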; settings: S. cerevisiae sgs1 mgt1 strain, hits give high values
How it was run: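 Inhibition of yeast growth, normalised to vehicle-treated controls, is reported for a strain bearing genetic alterations in DNA damage repair.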

[7] = NCI Yeast Anticancer Drug Screen. Data for the CLN2oe strain (AID 163);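 further: 0% = growth of vehicle-only control cultures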; settings: S. cerevisiae CLN2oe strain, hits give high values
How it was run: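 Here, growth inhibition in a cell-cycle-altered yeast strain after compound exposure was quantified against vehicle control growth.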

[8] = NCI Yeast Anticancer Drug Screen. Data for the cln2 rad14 strain (AID 165);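 further: 0% = growth equal to vehicle treated cultures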; settings: S. cerevisiae cln2 rad14 strain, hits give high values
How it was run: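 Growth of compound-exposed yeast (cln2 rad14 genotype) measured and expressed as inhibition relative to vehicle.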

[9] = NCI Yeast Anticancer Drug Screen. Data for the bub3 strain (AID 167); settings: S. cerevisiae bub3 mutant strain, hits give high values
How it was run: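 Compounds were applied to a genetically altered yeast strain carrying a cell-cycle control defect. Growth inhibition was scored against vehicle-treated controls.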

[10] = NCI Yeast Anticancer Drug Screen. Data for the wt2 strain (AID 169);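 further: 0% = growth of vehicle-treated yeast cultures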; settings: S. cerevisiae wt2 strain growth inhibition, hits give high values
How it was run: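 Genetically defined yeast strains from a DNA-repair/cell-cycle panel were used. Compound-exposed yeast growth was measured, and the inhibition was calculated relative to vehicle treatment.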

[11] = NCI Yeast Anticancer Drug Screen. Data for the mlh1 strain (AID 171);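 further: 0% = growth of vehicle-treated control cultures of the same strain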; settings: S. cerevisiae mlh1 strain growth inhibition, hits give high values
How it was run: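 Here the genetically defined yeast mutant is grown with each compound, and the extent to which its growth falls below that of vehicle-exposed cells is reported.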

[12] = NCI Yeast Anticancer Drug Screen. Data for the sgs1 strain (AID 173);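 further: 0% = growth of vehicle-only control cultures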; settings: S. cerevisiae sgs1 mutant, hits give high values
How it was run: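 Relative growth inhibition, referenced to vehicle, was determined in a yeast strain with a defined alteration affecting DNA damage repair or cell cycle control after compound exposure.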

[13] = NCI Yeast Anticancer Drug Screen. Data for the mlh1 rad18 strain (AID 175); settings: S. cerevisiae mlh1 rad18 strain growth inhibition, hits give high values
How it was run: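 In this whole-cell yeast screen, a strain with altered DNA damage repair is challenged with compound, and its growth is measured against matched vehicle-treated controls.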

[14] = NCI Yeast Anticancer Drug Screen. Data for the rad18 strain (AID 177); settings: S. cerevisiae rad18 mutant growth inhibition, hits give high values
How it was run: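 Screen uses a yeast strain with a defined lesion in DNA damage repair; compound effect is read as loss of growth compared to untreated vehicle cultures.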

[15] = at 5.0 µM (retest, dose inferred, filed as 0.5)
[16] = at 50.0 µM (retest, dose inferred, filed as 5.0)

## CCOc1ccccc1N1C(=O)CC(Sc2ccccc2N)C1=O (stereo not given)
[1]; at 1.2 µM
  growth inhibition: 12%
[1]; at 3.7 µM
  growth inhibition: 17%
[1]; at 11.0 µM
  growth inhibition: 10%
[1]; at 33.0 µM
  growth inhibition: 15%
[1]; at 100.0 µM
  growth inhibition: 9%
[2]; at 1.2 µM
  growth inhibition: 19%
[2]; at 3.7 µM
  growth inhibition: 8%
[2]; at 11.0 µM
  growth inhibition: 8%
[2]; at 33.0 µM
  growth inhibition: 16%
[2]; at 100.0 µM
  growth inhibition: 25%
[3]; at 1.2 µM
  growth inhibition: 3%
[3]; at 3.7 µM
  growth inhibition: -10%
[3]; at 11.0 µM
  growth inhibition: -13%
[3]; at 33.0 µM
  growth inhibition: -5%
[3]; at 100.0 µM
  growth inhibition: 1%
[4]; at 1.2 µM
  growth inhibition: 13%
[4]; at 3.7 µM
  growth inhibition: 2%
[4]; [15]
  growth inhibition: 39%
[4]; at 11.0 µM
  growth inhibition: 17%
[4]; at 33.0 µM
  growth inhibition: 10%
[4]; [16]
  growth inhibition: 75% (active)
[4]; at 50.0 µM
  growth inhibition: 0.8%
[4]; at 100.0 µM
  growth inhibition: -20%
[5]; at 1.2 µM
  growth inhibition: -23%
[5]; at 3.7 µM
  growth inhibition: -23%
[5]; at 11.0 µM
  growth inhibition: -41%
[5]; at 33.0 µM
  growth inhibition: -48%
[5]; at 100.0 µM
  growth inhibition: -55%
[6]; [15]
  growth inhibition: -5%
[6]; [16]
  growth inhibition: 24%
[6]; at 50.0 µM
  growth inhibition: 14.4%
[7]; at 1.2 µM
  growth inhibition: 10%
[7]; at 3.7 µM
  growth inhibition: 6%
[7]; at 11.0 µM
  growth inhibition: 1%
[7]; at 33.0 µM
  growth inhibition: -15%
[7]; at 100.0 µM
  growth inhibition: -19%
[8]; [15]
  growth inhibition: 39%
[8]; [16]
  growth inhibition: 1%
[8]; at 50.0 µM
  growth inhibition: -13.9%
[9]; at 1.2 µM
  growth inhibition: -4%
[9]; at 3.7 µM
  growth inhibition: 1%
[9]; [15]
  growth inhibition: 30%
[9]; at 11.0 µM
  growth inhibition: -10%
[9]; at 33.0 µM
  growth inhibition: -23%
[9]; [16]
  growth inhibition: 38%
[9]; at 50.0 µM
  growth inhibition: 11.4%
[9]; at 100.0 µM
  growth inhibition: -38%
[10]; at 1.2 µM
  growth inhibition: -2%
[10]; at 3.7 µM
  growth inhibition: -7%
[10]; at 11.0 µM
  growth inhibition: -8%
[10]; at 33.0 µM
  growth inhibition: -7%
[10]; at 100.0 µM
  growth inhibition: -13%
[11]; at 1.2 µM
  growth inhibition: -10%
[11]; at 3.7 µM
  growth inhibition: -18%
[11]; at 11.0 µM
  growth inhibition: -33%
[11]; at 33.0 µM
  growth inhibition: -18%
[11]; at 100.0 µM
  growth inhibition: -24%
[12]; at 1.2 µM
  growth inhibition: 16%
[12]; at 3.7 µM
  growth inhibition: 5%
[12]; at 11.0 µM
  growth inhibition: 6%
[12]; at 33.0 µM
  growth inhibition: 14%
[12]; at 100.0 µM
  growth inhibition: -1%
[13]; [15]
  growth inhibition: 37%
[13]; [16]
  growth inhibition: 70% (active)
[13]; at 50.0 µM
  growth inhibition: 16.5%
[14]; at 1.2 µM
  growth inhibition: 1%
[14]; at 3.7 µM
  growth inhibition: -12%
[14]; at 11.0 µM
  growth inhibition: -22%
[14]; at 33.0 µM
  growth inhibition: -13%
[14]; at 100.0 µM
  growth inhibition: -24%

## C[Si](C)(C)Cc1ccccc1C(=O)O
[1]; at 1.2 µM
  growth inhibition: 1%
[1]; at 3.7 µM
  growth inhibition: 1%
[1]; at 11.0 µM
  growth inhibition: 4%
[1]; at 33.0 µM
  growth inhibition: 38%
[1]; at 100.0 µM
  growth inhibition: 99% (active)
[2]; at 1.2 µM
  growth inhibition: -2%
[2]; at 3.7 µM
  growth inhibition: 1%
[2]; at 11.0 µM
  growth inhibition: 0%
[2]; at 33.0 µM
  growth inhibition: 4%
[2]; at 100.0 µM
  growth inhibition: 3%
[3]; at 1.2 µM
  growth inhibition: 1%
[3]; at 3.7 µM
  growth inhibition: 6%
[3]; at 11.0 µM
  growth inhibition: -2%
[3]; at 33.0 µM
  growth inhibition: 15%
[3]; at 100.0 µM
  growth inhibition: 99% (active)
[4]; at 1.2 µM
  growth inhibition: 4%
[4]; at 3.7 µM
  growth inhibition: 9%
[4]; [15]
  growth inhibition: 2%
[4]; at 11.0 µM
  growth inhibition: 4%
[4]; at 33.0 µM
  growth inhibition: 56%
[4]; [16]
  growth inhibition: 80% (active)
[4]; at 50.0 µM
  growth inhibition: 97.7% (active)
[4]; at 100.0 µM
  growth inhibition: 98% (active)
[5]; at 1.2 µM
  growth inhibition: 1%
[5]; at 3.7 µM
  growth inhibition: -4%
[5]; at 11.0 µM
  growth inhibition: 0%
[5]; at 33.0 µM
  growth inhibition: 32%
[5]; at 100.0 µM
  growth inhibition: 99% (active)
[6]; [15]
  growth inhibition: 9%
[6]; [16]
  growth inhibition: 38%
[6]; at 50.0 µM
  growth inhibition: 97.4% (active)
[7]; at 1.2 µM
  growth inhibition: 9%
[7]; at 3.7 µM
  growth inhibition: 12%
[7]; at 11.0 µM
  growth inhibition: 11%
[7]; at 33.0 µM
  growth inhibition: 20%
[7]; at 100.0 µM
  growth inhibition: 99% (active)
[8]; [15]
  growth inhibition: 33%
[8]; [16]
  growth inhibition: 86% (active)
[8]; at 50.0 µM
  growth inhibition: 98% (active)
[9]; at 1.2 µM
  growth inhibition: 6%
[9]; at 3.7 µM
  growth inhibition: 8%
[9]; [15]
  growth inhibition: 5%
[9]; at 11.0 µM
  growth inhibition: 2%
[9]; at 33.0 µM
  growth inhibition: 6%
[9]; [16]
  growth inhibition: 17%
[9]; at 50.0 µM
  growth inhibition: 97% (active)
[9]; at 100.0 µM
  growth inhibition: 97% (active)
[10]; at 1.2 µM
  growth inhibition: -1%
[10]; at 3.7 µM
  growth inhibition: -3%
[10]; at 11.0 µM
  growth inhibition: -1%
[10]; at 33.0 µM
  growth inhibition: 52%
[10]; at 100.0 µM
  growth inhibition: 99% (active)
[12]; at 1.2 µM
  growth inhibition: -1%
[12]; at 3.7 µM
  growth inhibition: 1%
[12]; at 11.0 µM
  growth inhibition: 5%
[12]; at 33.0 µM
  growth inhibition: 65%
[12]; at 100.0 µM
  growth inhibition: 99% (active)
[13]; [15]
  growth inhibition: -2%
[13]; [16]
  growth inhibition: 83% (active)
[13]; at 50.0 µM
  growth inhibition: 98.2% (active)
[14]; at 1.2 µM
  growth inhibition: 2%
[14]; at 3.7 µM
  growth inhibition: 3%
[14]; at 11.0 µM
  growth inhibition: 1%
[14]; at 33.0 µM
  growth inhibition: 65%
[14]; at 100.0 µM
  growth inhibition: 97% (active)
